For 19 molecules, Potency and activity change, negative = cytotoxicity results are on record in PubChem BioAssay (NCATS).

Records with an inconclusive call do not appear. Where a call stands in place of a potency, no number is given. Calls of active or inactive are those of the source. The call rests on the fitted dose curve; in most records, active means well fitted cell-killing curve with a large enough effect; inconclusive means small, poorly fitted or top-dose-only effect; inactive means flat fitted curve, though single readings scatter.
Potency means the concentration at half of the fitted maximal effect.

The experiment in a line: Cell Viability - Mesenchymal (AID 546).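 Further: cells exposed to compound for 40 hours before reading.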 The note with it: mesenchymal cells viability, qHTS; activity change, negative = cytotoxicity: at 91.7 µM (top of the series). From the text: NIH Chemical Genomics Center [NCGC]
NIH Molecular Libraries Screening Centers Network [MLSCN]
National Institutes of Environmental Health Sciences [NIEHS]
National Toxicology Program [NTP]
We have developed a 1536-well cell-based assay for quantitative high throughput screening (qHTS) against a number of cell lines to determine in vitro cytotoxicity of small molecules. This particular assay uses the kidney mesenchymal cell line which is derived from normal human renal glomeruli.
NCGC Assay Protocol Summary:
The CellTiter-Glo luminescent cell viability assay (Promega) is a homogeneous method to measure the number of viable cells in culture. The end point readout of this assay is based on quantitation of intracellular ATP, an indicator of metabolic activity, using the luciferase reaction. Luciferase catalyzes the oxidation of beetle Luciferin to oxyluciferin and light in the presence of ATP. The luminescent signal is proportional to amount of ATP present.
Using the CellTiter-Glo luminescent cell viability assay, the amount of cellular ATP was measured in the kidney mesenchymal cell line with complete culture medium following compound treatment for 40 hours. The assay was performed in opaque white Kalypsys 1536-well plates. In the screen, tamoxifen and doxorubicin were used as positive controls. Library compounds were measured for their ability to cause acute toxicity in the cell line, as reflected by a decrease in intracellular ATP levels, in a concentration-dependent manner. […] AC50 values were determined from concentration-response data modeled with the standard Hill equation.
qHTS protocol for CellTiter Glo kidney mesenchymal cells cellular assay
[Step] [Parameter] [Value] [Description]
1. Reagent; 5 uL; 1000 kidney mesenchymal cells/well
2. Time; 5 hr; 37 °C incubation
4. Controls; 23 nL; Tamoxifen 0.34 uM to 100 uM & Doxorubicin 0.02 nM to 100 uM
5. Time; 40 hr; 37 °C incubation
6. Reagent; 5 uL; CellTiter Glo reagent
7. Time; 20 min; Room Temperature
8. Detection; Luminescence; Viewlux plate reader
Keywords: cell viability, cytotoxicity, Kidney mesenchymal cell line, luminescence, NTPHTS, NTPHTS_NCGC, NIEHS, EPA, DSSTox, MLSMR, MLSCN, NIH Roadmap, qHTS, NCGC
A general note: In qHTS, concentration-response curves come from the screen itself.
As for `CC(=O)OC/C=C(C)/C=C/C=C(C)/C=C/C1=C(C)CCCC1(C)C`, the Potency result was “inactive”.

Turning to `Cc1ccc(O)cc1`, the Potency result was “inactive”.

In the case of `CCCCCCCCCCCCCCCC[n+]1ccccc1`, the Potency is 31.6 µM (active).

Take `CC(C)(c1ccc(O)cc1)c1ccc(O)cc1`: the Potency result is “inactive”.

Take `O=C(NO)c1ccccc1`: the Potency result is “inactive”.

For the molecule `Oc1ccccc1`, the Potency entry is “inactive”.

As for `Nc1ccc(O)cc1`, the Potency is 31.6 µM (active).

Turning to `Nc1cccc2c(N)cccc12`, the Potency result is “inactive”.

As to `CC(C)(C)c1ccc(O)c(O)c1`, the activity change, negative = cytotoxicity is -100% (active).

Consider `CC(C)C(C)(C)C(C)(C)C(C)(C)S`, for which the Potency result is “inactive”.

Take `CCCCC(CC)COC(=O)c1ccccc1C(=O)O` (centres undefined): the Potency result is “inactive”.

Consider `c1ccc2occc2c1`, for which the Potency result was “inactive”.

On to `O=C(Oc1ccccc1)c1ccccc1O`, for which the Potency entry is “inactive”.

With `COc1cc(C=O)ccc1O`, the Potency entry was “inactive”.

As to `Cc1cc(C(C)(C)C)c(O)c(C(C)(C)C)c1`, the Potency entry was “inactive”.

As for `O=C(c1ccccc1)c1ccccc1`, the Potency result is “inactive”.

As for `C1=CC2C3C=CC(C3)C2C1` (centres undefined), the Potency entry is “inactive”.

As to `Brc1ccccc1-c1ccccc1`, the Potency entry was “inactive”.

On to `OCc1c[nH]c2ccccc12`, for which the Potency result is “inactive”.
